aSyn UTR act = Activators working through SNCA 5'UTR binding (MLPCN). activity score, % (tested at 7.5 µM), hits read low. alpha-synuclein 5'UTR reporter, activators screen. actives 7.1% (n = 300,000); in the data active = activity score below about -60%
A number is an active result. Not all results are given here.

`COc1cc(NC(=O)c2ccc3snnc3c2)cc(OC)c1` gave aSyn UTR act -65.
For COc1ccc(/C=C/c2ccc3ccccc3[n+]2C)cc1OC the results were aSyn UTR act -124.
`O=C(O)c1ccccc1CSc1nc2ccccc2o1` gave aSyn UTR act -114.0.
For Cc1cccc(OCCOC(=O)c2c(-c3ccccc3)noc2C)c1 the results were aSyn UTR act -97.
For O=c1c(C=Nc2cccc(C(F)(F)F)c2)c[nH]n1-c1cccc(Cl)n1 the results were aSyn UTR act -65.
`Cc1ccc(O)c(NC(=O)c2cc(-c3cccs3)on2)c1` gave aSyn UTR act -231.
NNc1nc(-c2ccccc2)cs1 was read as aSyn UTR act -91.7.
Screening CC(=O)c1sc(NC(=O)c2ccco2)nc1-c1ccccc1 returned aSyn UTR act -115.
`Cc1cc(OCC(=O)N(C)Cc2ccccc2)ccc1Br` gave aSyn UTR act -68.
For O=C(NC(=S)NC1CCCCC1)c1ccc(F)cc1 the results were aSyn UTR act -162.
Cc1ccc(NC(=O)c2cccc(C(=O)OC(C)C)n2)c(Br)c1 was read as aSyn UTR act -73.
O=C(/C=C/c1ccc2c(c1)OCO2)N1CCCCC1 was read as aSyn UTR act -132.
CN(C)c1ccc(-c2nnn(Cc3ccccc3Br)n2)cc1 was read as aSyn UTR act -66.
`Cc1nc(NC(=O)c2ccccc2)nc2cc3c(cc12)OCO3` gave aSyn UTR act -127.2.
Screening COc1ccc(C(=O)OCc2csc(C)n2)c(O)c1 returned aSyn UTR act -180.
O=C(N/N=C(\c1ccccc1)c1ccccn1)c1cccc([N+](=O)[O-])c1 was read as aSyn UTR act inactive.
Cc1cccc2c1Sc1ccc(Cl)cc1CC2N1CCNCC1 (stereo unspecified) was read as aSyn UTR act inactive.
`O=C(Nc1nnc(C2CCCO2)s1)c1cccs1` (stereo unspecified) gave aSyn UTR act -90.
Screening O=C(Nc1ccccc1)c1ccc(OC(=O)c2ccccc2)cc1 returned aSyn UTR act -63.
For COc1cccc(-c2cc(C(=O)N3CCCCC3C)no2)c1 (stereo unspecified) the results were aSyn UTR act -162.
Cc1ccccc1Oc1cc(NC(=O)Cn2cnc([N+](=O)[O-])c2)cc([N+](=O)[O-])c1 was read as aSyn UTR act -90.8.
CCOc1ccc(-c2ccc(SCc3ccccn3)nn2)cc1 was read as aSyn UTR act -131.9.
For CCCC(=O)N1CCN(c2nc3ccccc3s2)CC1 the results were aSyn UTR act -104.
For O=C(c1cc(COc2ccc(F)cc2Cl)on1)N1CCSCC1 the results were aSyn UTR act -197.2.
For COc1ccc(Cl)cc1C(=O)Nc1cccnc1Cl the results were aSyn UTR act -78.
COc1cc(NC(=O)c2ccc(Cl)cc2)c(OC)cc1NC(=O)CN1CCCCC1 was read as aSyn UTR act -67.9.
`COc1cccc(-c2nnc(SCC(=O)Nc3cc(C)on3)o2)c1` gave aSyn UTR act -66.
For COc1ccc(-c2noc(-c3ccc(Cl)cc3[N+](=O)[O-])n2)cc1OC the results were aSyn UTR act -118.4.
For COc1ccc(/C=N/N=C2/SCC(=O)N2Cc2ccccc2)cc1 the results were aSyn UTR act -170.
`COCCNC(=S)Nc1ccc(N2CCCCC2)cc1` gave aSyn UTR act -172.8.
Screening O=C(Nc1nccs1)c1ccc(Br)o1 returned aSyn UTR act -102.3.
`O=Cc1ccc(O)c2ncccc12` gave aSyn UTR act inactive.
For O=C(NCCCn1ccnc1)c1cc(-c2cccc(O)c2)on1 the results were aSyn UTR act -64.6.
For CCOC(=O)c1c(C)oc2c1c1c(c3ccccc32)OCN(Cc2ccccn2)C1 the results were aSyn UTR act -102.
For Cc1ccc(CN(C(=O)c2cc3ccccc3oc2=O)C2CCS(=O)(=O)C2)cc1 (stereo unspecified) the results were aSyn UTR act -104.
Cc1cc(/C=c2\sc3nc4ccccc4n3c2=O)c(C)n1-c1ccc(C(=O)O)cc1 was read as aSyn UTR act -62.
For N/C(=N\c1nc2ccccc2o1)NC(=O)c1ccc(F)cc1 the results were aSyn UTR act -132.5.
`N=C1C(c2nc3ccccc3s2)=C(O)CN1Cc1ccccc1` gave aSyn UTR act -342.
For COc1ccc(NC(=O)n2nc(OC(=O)c3cccs3)cc2N)cc1 the results were aSyn UTR act -84.
Screening Cc1cccc(NC(=S)NNC(=O)c2ccc3c(c2)OCO3)c1 returned aSyn UTR act -211.
For COc1ccc2c(c1)c(/C=N/Nc1ccc(C(=O)O)cc1)c(C)n2C the results were aSyn UTR act -75.
CCc1nc(SCc2ccc(OC)cc2)n[nH]1 was read as aSyn UTR act -82.
`CCOC(=O)N1CCN(C(=O)CSCC(=O)Nc2nc(-c3ccc(-c4ccccc4)cc3)cs2)CC1` gave aSyn UTR act -126.
Screening O=C(CSc1n[nH]c(-c2ccccn2)n1)Nc1cccc(Cl)c1 returned aSyn UTR act inactive.
Screening Cc1ccc(S(=O)(=O)Nc2cccc3cccnc23)cc1 returned aSyn UTR act inactive.
Screening O=c1c(O)c(-c2ccc(O)cc2)oc2cc(O)cc(O)c12 returned aSyn UTR act -100.
For Nc1n[nH]c2ccccc12 the results were aSyn UTR act -62.
`CC1CCCN(C(=O)CSc2nnc(-c3cccs3)o2)C1` (stereo unspecified) gave aSyn UTR act -79.
For NC(=O)c1ccccc1NC(=O)c1ccc2ccccc2c1 the results were aSyn UTR act -139.
`c1ccc(OCCOc2ncnc3sccc23)cc1` gave aSyn UTR act -125.8.
`O=C(Nc1cccc(F)c1)NC1CCCCC1` gave aSyn UTR act -156.
Screening Cc1ccc(CC(=O)Nc2ccc(Cl)cn2)cc1 returned aSyn UTR act -101.
`COc1ccc(OCCSc2ncnc3nc[nH]c23)cc1` gave aSyn UTR act -81.2.
COc1cccc(/C=N/Nc2ccc([N+](=O)[O-])cn2)c1O was read as aSyn UTR act inactive.
`O=C(CC(=O)c1cc(Cl)ccc1O)c1ccccc1` gave aSyn UTR act -99.
For O=C(NC1CCCC1)c1cc(-c2ccc(Cl)c(Cl)c2)on1 the results were aSyn UTR act -151.
Screening C/C(O)=C(\N=Nc1cc(C)ccc1O)C(N)=O returned aSyn UTR act -65.
Screening N#Cc1cnc2sc3ccccc3n2c1=N returned aSyn UTR act -68.
`Cc1ccc(-c2csc(NC(=O)c3ccc([N+](=O)[O-])o3)n2)cc1` gave aSyn UTR act -234.
`Cc1occc1C(=O)OCC(=O)Nc1ccc(F)cc1` gave aSyn UTR act -62.
Screening O=c1cc(-c2cccc(Cl)c2)oc2cccc(O)c12 returned aSyn UTR act -124.
Cc1ccc2nc(-c3ccc(NC(=O)C(C)Sc4nncs4)cc3)sc2c1 (stereo unspecified) was read as aSyn UTR act inactive.
Screening CCCc1cc(C(=O)Nc2ccc(F)cc2F)no1 returned aSyn UTR act -116.0.

Source: PubChem BioAssay (Broad Institute)
